Bioassay records as filed in PubChem BioAssay.
Tau fibril ThT: tau fibrillization inhibition (ThT binding); recombinant tau K18 P301L, heparin-induced fibrillization, ThT fluorescence; AID 1460; Potency, µM (series often up to 57.4 µM), for inactives: at the highest dose activity, negative = inhibition, hits mostly inhibitors; 2.1% of 270,000 active; also: nearly all actives have a fitted effect of over 55% in size
Target sequence (P10636 561-689 P618L limits assumed): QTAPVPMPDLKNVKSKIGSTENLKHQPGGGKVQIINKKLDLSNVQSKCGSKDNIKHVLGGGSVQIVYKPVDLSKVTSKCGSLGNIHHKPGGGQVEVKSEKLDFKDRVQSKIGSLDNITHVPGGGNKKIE
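Heparin-induced (20 uM) aggregation of recombinant human K18 P301L tau, 15 uM unlabeled with 0.24 uM labeled, pH 7 acetate buffer, 6 hr at 37 C with compound. Fibrils quantified by 30 uM ThT fluorescence after 1 hr ambient incubation.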
RORg inh: inhibitors of mouse ROR gamma transcriptional activity. P51450. Drosophila S2 Gal4-RORgamma UAS-luciferase reporter, 20 h. Potency, µM (top dose mostly 53.6 µM), for inactives: at the highest dose activity change, negative = inhibition, actives largely listed as inhibitors. 5.4% of 310,000 active. AID 2551; also: nearly all actives have a fitted effect of over 60% in size
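In this cell-based reporter format, copper sulfate (700 uM final) drives Gal4–ROR gamma fusion expression from a metallothionein promoter in Drosophila Schneider cells; compounds preincubated 1 hr, reporter read after 20 hr at ambient temperature.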
VP16 counter: Gal4-VP16 reporter inhibition counter-screen | Drosophila S2 Gal4-VP16 UAS-luciferase, luminescence, 20 h | 3.5% of 310,000 active | AID 2546 | Potency, µM (highest dose often 53.6 µM), for inactives: top-dose activity, negative = inhibition, actives largely listed as inhibitors;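 also: Gal4-VP16 expression switched on by copper sulfate through the metallothionein promoter; nearly all actives have a fitted effect of over 50% in size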
Tau FP inhib: blocks human tau fibril formation measured by polarization; Potency, µM (titrated, usually from 57.7 µM), for inactives: at the highest dose activity, negative = inhibition, actives largely listed as inhibitors; 0.39% of 280,000 active; K18 P301L tau heparin fibrillization, Alexa594 FP, 6 h; AID 1468; also: nearly all actives have a fitted effect of over 55% in size
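FP of Alexa 594-tau after heparin (20 uM) induction. Substrate: human K18 P301L, 15 uM unlabeled, 0.24 uM labeled. Buffer 100 mM sodium acetate pH 7. 6 hr, 37 C.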
Tau fluor counter: counter-screen for tau fibril formation inhibitors; 0.93% of 280,000 active; tau K18 P301L Alexa594 fluorescence, heparin fibrillization; AID 1463; Potency, µM (doses to about 57.7 µM), without a hit: at the highest dose activity change, negative = decrease; also: nearly all actives have a fitted effect of over 55% in size
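Human tau K18 P301L (15 uM unlabeled, 0.24 uM Alexa 594-labeled) in 100 mM sodium acetate pH 7 with 20 uM heparin, 6 hr at 37 C. ThT 30 uM added, 1 hr ambient; Alexa 594 FP and total fluorescence read at 555/632 nm.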
Active calls of the source: *; [ ] = another dose, or the depositor's remark. Sampled rows, rich in hits. Any-hit rate of the full collection: about 7.3%. Calls follow the shape of the dose curve; as a rule, active = well fitted curve in the direction sought with a large enough effect; inconclusive = small, poorly fitted or top-dose-only effect, or another doubt; inactive = no such curve, though single readings can be large; an effect the other way counts as inactive or inconclusive. % is scaled to controls: 0 for no effect and ±100 for the full control effect; potency is read from the fitted curve at half-maximal effect.

Screening CCOc1cc(NC(=S)NCCc2ccccc2)c(OCC)cc1NC(C)=O returned Tau fibril ThT -6%, RORg inh 11µM*, VP16 counter -18%, Tau FP inhib 10% and Tau fluor counter -13%.
For CCOc1cc(O)c(-c2[nH]ncc2-c2nc(C)cs2)cc1CC the results were Tau fibril ThT -8%, RORg inh -1%, VP16 counter inconclusive, Tau FP inhib inconclusive and Tau fluor counter -25%.
For COc1ccc(NC(=O)c2cc(C(C)=O)n3ccccc23)cc1Cl the results were Tau fibril ThT -13%, Tau FP inhib inconclusive and Tau fluor counter 28µM*[quencher].
COc1cccc(NC(=O)c2oc3ccc(S(=O)(=O)N(C)C4CCCCC4)cc3c2C)c1 was read as Tau fibril ThT -6%, Tau FP inhib -19% and Tau fluor counter inconclusive.
`Cc1ccc(S(=O)(=O)c2nnn3c2nc(NC(C)c2ccccc2)c2sccc23)cc1` (configuration not stated) gave Tau fibril ThT 14%, Tau FP inhib inconclusive and Tau fluor counter -20%.
For CCOC(=O)c1sc2ccccc2c1S(=O)(=O)Nc1ccc(OC)c(Cl)c1 the results were Tau fibril ThT -12%, Tau FP inhib -18% and Tau fluor counter inconclusive.
Screening Cc1ccsc1/C=N/NC(=O)c1cc(-c2ccncc2)nc2ccccc12 returned Tau fibril ThT inconclusive, RORg inh 1.8µM*, VP16 counter 8.9µM*, Tau FP inhib -5% and Tau fluor counter inconclusive.
Screening CC(=O)NC1[C@H](O)C[C@@](O)(C(=O)O)O[C@H]1[C@H](O)[C@H](O)CO (some centres not stated) returned RORg inh 9% and VP16 counter -1%.
`Cc1cnn(C(=S)NCc2ccc(Cl)cc2)c1` gave Tau fibril ThT -14%, RORg inh 6.3µM*, VP16 counter 7.1µM*, Tau FP inhib inconclusive and Tau fluor counter -27%.
COc1cccc(NC(=O)CSc2nc(=O)n(Cc3ccncc3)c3c2CCC3)c1 was read as Tau fibril ThT 1%, Tau FP inhib -3% and Tau fluor counter 2%.
`COc1ccc(CCN(C)CCCN2CCc3cc(OC)c(OC)cc3CC2=O)cc1OC` gave Tau fibril ThT -1%, RORg inh 0%, VP16 counter 0%, Tau FP inhib inconclusive and Tau fluor counter -12%.
`CC(C)NC(=S)N/N=C/C1=CCC2CC1C2(C)C` (configuration not stated) gave Tau fibril ThT -9%, RORg inh 0.79µM*, VP16 counter 1.8µM*, Tau FP inhib -8% and Tau fluor counter -17%.
`Cn1c(=O)c2c(nc(NCc3ccc4c(c3)OCO4)n2Cc2ccccc2)n(C)c1=O` gave Tau fibril ThT -7%, RORg inh -37%, VP16 counter 7.1µM*, Tau FP inhib 14% and Tau fluor counter -26%.
Screening Clc1ccc(-c2ccn[nH]2)cc1 returned Tau fibril ThT -1%, RORg inh -33%, VP16 counter -17%, Tau FP inhib 0% and Tau fluor counter -3%.
CCc1ccc(-c2[nH]nc3nc(-c4cc(OC)ccc4OC)cc(C(=O)O)c23)cc1 was read as Tau fibril ThT inconclusive, Tau FP inhib -12% and Tau fluor counter inconclusive.
Screening CC(C)(C)c1ccc(-c2nc(S(=O)(=O)c3ccccc3)c(N3CCOCC3)o2)cc1 returned Tau fibril ThT inconclusive, Tau FP inhib 6% and Tau fluor counter inconclusive.
`Cc1nc(NC(=O)c2ccc(Cl)cc2)sc1-c1csc(Nc2cccc(F)c2)n1` gave Tau fibril ThT 7.1µM*, RORg inh 7%, VP16 counter -16%, Tau FP inhib inconclusive and Tau fluor counter 13µM*[quencher].
`O=C(O)Cn1cccc1C(=O)c1ccccc1` gave Tau fibril ThT 8.9µM*, RORg inh -1%, VP16 counter -8%, Tau FP inhib 4% and Tau fluor counter inconclusive.
